Assay results: PubChem BioAssay (NCATS)
Records with an inconclusive call do not appear. Activity calls are given as the source filed them. The call rests on the fitted dose curve; in most records, active means well fitted inhibition curve with a large enough effect; inconclusive means small, poorly fitted or top-dose-only effect; inactive means flat fitted curve, though single readings scatter.

Experiments:
PC26 = assay: qHTS profiling for inhibitors of Plasmodium falciparum proliferation (AID 504749);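 further: 0% = DMSO vehicle and full inhibition = artemisinin control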; conditions: P. falciparum in erythrocytes, SYBR Green DNA, 72 h; series mostly up to 28.7 µM
Method in brief: (§1)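 P. falciparum-infected erythrocytes (0.3% parasitemia, 2.5% hematocrit final) were exposed to compounds for 72 h at 37 C in 5% CO2, then lysed with SYBR Green buffer overnight at room temperature; parasite DNA fluorescence was normalized to artemisinin and DMSO controls.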

PC49 = assay: as above; conditions: P. falciparum in erythrocytes, SYBR Green DNA, 72 h; series mostly up to 28.7 µM
Method in brief: as §1

SC27B = assay: as above; conditions: P. falciparum in erythrocytes, SYBR Green DNA, 72 h; series mostly up to 28.7 µM
Method in brief: as §1

TAB109 = assay: as above; conditions: P. falciparum in erythrocytes, SYBR Green DNA, 72 h; series mostly up to 28.7 µM
Method in brief: as §1

TAB113 = assay: as above; conditions: P. falciparum in erythrocytes, SYBR Green DNA, 72 h; series mostly up to 28.7 µM
Method in brief: as §1

TAB165 = assay: as above; conditions: P. falciparum in erythrocytes, SYBR Green DNA, 72 h; series mostly up to 28.7 µM
Method in brief: as §1

W2 = assay: as above; conditions: P. falciparum in erythrocytes, SYBR Green DNA, 72 h; series mostly up to 28.7 µM
Method in brief: as §1

CRL-7250 = normal cell line; assay: Cytotoxic Profiling of Annotated Libraries Using Quantitative High-Throughput Screening (AID 1296008); conditions: Five cell lines viability, CellTiter-Glo ATP luminescence, 48-72 h; stronger effect = lower value; on max response: on the % scale 0 is the no-effect control and ±100 the full control effect
Method in brief: (§2)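 Compounds were pin-transferred onto cells and incubated 48 or 72 hr at 37 degree Celsius, 95% humidity. CellTiter-Glo was added, plates sat 10 min at room temperature, then ATP-coupled luminescence was imaged as the viability read-out.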

HEK293 = assay: as above; conditions: Five cell lines viability, CellTiter-Glo ATP luminescence, 48-72 h; stronger effect = lower value
Method in brief: as §2

HaCat [1] = assay: as above; conditions: Five cell lines viability, CellTiter-Glo ATP luminescence, 48-72 h; stronger effect = lower value
Method in brief: as §2

KB-3-1 = assay: as above; conditions: Five cell lines viability, CellTiter-Glo ATP luminescence, 48-72 h, stronger effect = lower value
Method in brief: as §2

NIH3T3 [2] = assay: as above; conditions: Five cell lines viability, CellTiter-Glo ATP luminescence, 48-72 h; stronger effect = lower value
Method in brief: as §2

HACAT [3] = assay: qHTS assay to identify novel small-molecules to repurpose for Merkel cell carcinoma treatment (AID 1296009); conditions: MCC and control cell lines, CellTiter-Glo viability, 72 h; at 44.8 µM (top of the series) unless noted
Method in brief: (§3)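 Cells exposed to NPC (8-point) and MIPE (11-point) compound dilutions for 72 hr at 37 degree celsius; viability read by CellTiter-Glo luminescence, normalized to no-cell and DMSO in-plate controls.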

MCC-13 = assay: as above; conditions: MCC and control cell lines, CellTiter-Glo viability, 72 h; series mostly up to 46 µM
Method in brief: as §3

MCC-26 = assay: as above; conditions: MCC and control cell lines, CellTiter-Glo viability, 72 h; series mostly up to 46 µM
Method in brief: as §3

MKL-1 = assay: as above; conditions: MCC and control cell lines, CellTiter-Glo viability, 72 h; series mostly up to 46 µM
Method in brief: as §3

MKL-2 = assay: as above; conditions: MCC and control cell lines, CellTiter-Glo viability, 72 h; series mostly up to 46 µM
Method in brief: as §3

NIH3T3 [4] = assay: as above; conditions: MCC and control cell lines, CellTiter-Glo viability, 72 h; at 44.8 µM (top of the series) unless noted
Method in brief: as §3

UISO = assay: as above; conditions: MCC and control cell lines, CellTiter-Glo viability, 72 h; series mostly up to 46 µM
Method in brief: as §3
Further: nearly all actives have a fitted effect of over 60% in size.

CC(=O)OCC(COC(C)=O)OC(C)=O
inactive: Potency (PC26) | Potency (PC49) | Potency (SC27B) | Potency (TAB109) | Potency (TAB113) | Potency (TAB165) | Potency (W2) | max response (CRL-7250) -1.86% | max response (HEK293) -3.97% | outcome (HaCat [1]) | max response (KB-3-1) 8.48% | outcome (NIH3T3 [2]) | outcome (HACAT [3]) | outcome (MCC-13) | outcome (MCC-26) | outcome (MKL-1) | outcome (MKL-2) | outcome (NIH3T3 [4]) | outcome (UISO)

CO[C@@]1(NC(=O)C(C(=O)O)c2ccc(O)cc2)C(=O)N2C(C(=O)O)=C(CSc3nnnn3C)CO[C@@H]21 (stereo partly drawn)
inactive: max response (CRL-7250) -2.58% | max response (HEK293) 1.05% | outcome (HaCat [1]) | max response (KB-3-1) 4.1% | max response (NIH3T3 [2]) -2.47% | outcome (HACAT [3]) | outcome (MCC-13) | outcome (MCC-26) | outcome (MKL-1) | outcome (MKL-2) | outcome (UISO)

CN1C(C)(C)CCCC1(C)C
inactive: Potency (PC26) | Potency (PC49) | Potency (SC27B) | Potency (TAB109) | Potency (TAB113) | Potency (TAB165) | Potency (W2) | max response (CRL-7250) -19.2% | max response (HEK293) -21.6% | outcome (HaCat [1]) | max response (KB-3-1) 7.25% | max response (NIH3T3 [2]) -1.07% | outcome (HACAT [3]) | outcome (MCC-13) | outcome (MCC-26) | outcome (MKL-1) | outcome (MKL-2) | outcome (UISO)

CC1CCc2cc(F)cc3c(=O)c(C(=O)O)cn1c23 (stereo not drawn)
inactive: Potency (PC26) | Potency (PC49) | Potency (SC27B) | Potency (TAB109) | Potency (TAB113) | Potency (TAB165) | Potency (W2) | outcome (CRL-7250) | max response (HEK293) -3.78% | outcome (HaCat [1]) | max response (KB-3-1) -6.7% | max response (NIH3T3 [2]) -1.98% | outcome (HACAT [3]) | outcome (MCC-13) | outcome (MCC-26) | outcome (MKL-1) | outcome (MKL-2) | outcome (UISO)

CC(=O)SC[C@@H](Cc1ccccc1)C(=O)NCC(=O)OCc1ccccc1
inactive: Potency (PC26) | Potency (PC49) | Potency (SC27B) | Potency (TAB109) | Potency (TAB113) | Potency (TAB165) | Potency (W2) | outcome (CRL-7250) | max response (HEK293) -5.72% | outcome (HaCat [1]) | max response (KB-3-1) 6.03% | max response (NIH3T3 [2]) -11.9% | outcome (HACAT [3]) | outcome (MCC-13) | outcome (MCC-26) | outcome (MKL-1) | outcome (MKL-2) | outcome (UISO)

CCc1nnc(NS(=O)(=O)c2ccc(N)cc2)s1
inactive: Potency (PC26) | Potency (PC49) | Potency (SC27B) | Potency (TAB109) | Potency (TAB113) | Potency (TAB165) | Potency (W2) | max response (CRL-7250) 4.08% | max response (HEK293) -0.578% | outcome (HaCat [1]) | max response (KB-3-1) 7.07% | max response (NIH3T3 [2]) 3.74% | outcome (HACAT [3]) | outcome (MCC-13) | outcome (MCC-26) | outcome (MKL-1) | outcome (MKL-2) | outcome (UISO)

C[N+]1(C)CCCC(OC(=O)C(O)(c2ccccc2)c2ccccc2)C1 (stereo not drawn)
inactive: max response (CRL-7250) 2.14% | max response (HEK293) -3.74% | outcome (HaCat [1]) | max response (KB-3-1) -3.88% | max response (NIH3T3 [2]) 4.37% | outcome (HACAT [3]) | outcome (MCC-13) | outcome (MCC-26) | outcome (MKL-1) | outcome (MKL-2) | outcome (UISO)
